High-throughput results (PubChem BioAssay)
DRD3 antagonist – D3 dopamine receptor (human) antagonism; P35462; D3R cells, DiscoveRx beta-arrestin luminescence, antagonist mode; active compounds read low; max response, negative = inhibition, %; 360,000 compounds, 2.5% hits; in the data active = max response below about -50%; inconclusive = no clear call, values can overlap the other calls; note: % is set by controls: 0 for no effect and ±100 for the full control effect
Target sequence (P35462 whole entry, looked up): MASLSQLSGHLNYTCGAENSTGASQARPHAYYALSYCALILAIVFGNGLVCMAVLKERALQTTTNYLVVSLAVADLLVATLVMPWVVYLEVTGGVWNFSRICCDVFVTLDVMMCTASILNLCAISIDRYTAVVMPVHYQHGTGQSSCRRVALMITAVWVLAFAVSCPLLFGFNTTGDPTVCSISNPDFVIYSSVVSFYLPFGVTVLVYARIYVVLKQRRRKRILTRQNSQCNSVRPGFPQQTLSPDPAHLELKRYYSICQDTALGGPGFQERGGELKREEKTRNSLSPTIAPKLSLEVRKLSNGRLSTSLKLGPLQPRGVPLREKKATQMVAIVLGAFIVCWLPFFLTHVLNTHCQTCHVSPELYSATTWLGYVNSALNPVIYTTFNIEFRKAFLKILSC
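Cells plated overnight at 1500 cells/well, then exposed to library compounds with dopamine controls for 90 minutes at 37 degrees C. DiscoveRx reagent added for 30–60 minutes at room temperature; luminescence read, quantitative HTS format.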
D1 antagonist – blocks dopamine activation of the human D1 receptor; P21728; HEK293 TREx D1 cells, calcium flux, dopamine EC80; active compounds read low; activity change, negative = inhibition, % at 10 µM; 360,000 compounds, 3.2% hits; AID 504652; in the data active = activity change below about -30%; note: % is set by controls: 0 for no effect and ±100 for the full control effect
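Inducible Hek293 Trex D1 cells (tetracycline, overnight, 30 C). Calcium dye 30–90 min RT. Antagonist mode: EC80 dopamine added after 180 s compound read.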
D1 ag – agonists of human D1 dopamine receptor; activation, % at 2 µM; P21728; 360,000 compounds, 1% hits; HEK293 T-REx D1 cells, calcium flux, agonist mode; in the data active = activation above about 30%; note: 0% is about no effect
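Inducible HEK293 T-REx D1 cells, force-coupled to calcium signalling, were plated at 4000 cells/well with tetracycline and held overnight at 30 C. After no-wash calcium dye loading, compound-evoked calcium rise over 180 s flagged agonists.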
D3 ag – activates the human D3 dopamine receptor | P35462 | D3R DiscoveRx beta-arrestin cells, luminescence, 90 min | max activation, % | 410,000 compounds, 0.58% hits; in the data active = max activation above about 30%; note: 0% is about no effect
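Cells at 1500/well, incubated overnight, then treated with pinned compounds (dopamine as control) for 90 min at 37 degrees C. DiscoveRx reagent added for 30 - 60 minutes at room temperature; luminescence read.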
D1 potentiator – enhances dopamine response at the human D1 receptor; AID 504651; P21728; potentiation, % at 10 µM; 360,000 compounds, 0.036% hits; HEK293 TREx D1 cells, calcium flux, dopamine EC20 potentiation; in the data active = potentiation above about 30%; note: 0% is about no effect
Numbers without * were called inactive; ? = inconclusive; · = no result shown; ! = not active in a repeat. This is a sample that favours compounds with a hit; in the whole collection about 6% have one here.

SMILES	DRD3 antagonist	D1 antagonist	D1 ag	D3 ag	D1 potentiator
O=C(Cn1nc(C(F)F)cc1C(F)F)N/N=C/c1ccc2c(c1)OCO2	13.2	·	·	3.6	·
CCOc1ccc(C(=O)Nc2ncccc2Cl)cc1	-7.9	-13.7	0.3	-1.9	-6.2
CC(=O)Nc1cccc(C(=O)/C=C/c2ccc(F)cc2)c1	-14.3	1.6	5.5	-14.3	-6.7
Cc1cc2c(s1)c1cnn(Cc3ccc(C(=O)O)cc3)c(=O)c1n2C	·	-4.8	6.9	·	5.0
Cc1cc(/C=N/NC(N)=S)c(C)n1-c1cccc(Cl)c1	-0.8	-1.7	12.5	-8.2	-2.8
Cc1cccc(C(C)(C)C)c1OCCN1CCCC1	-92.9*	-31.7*	3.8	-36.3	-4.8
Fc1cccc(Nc2ncnc3c2cnn3-c2ccccc2)c1	0.0	-13.5	2.7	3.7	-12.6
O=C(NCC(c1ccc2c(c1)OCO2)N1CCN(c2ccccc2)CC1)C(=O)Nc1cccc(F)c1 (stereo not drawn)	·	1.2	2.3	-0.3	-0.2
CCN(CC)CCn1c(=N)n(CCO)c2ccccc21	0.0	-4.6	3.7	8.2	-1.8
COc1cc2c(cc1O)CCN[C@]21CS[C@@H]2c3c(OC(C)=O)c(C)c4c(c3[C@H](COC1=O)N1[C@@H]2[C@H]2c3c(cc(C)c(OC)c3O)C[C@@H]([C@@H]1O)N2C)OCO4	·	·	·	-14.2	·
CCOC(=O)c1ccc(Oc2nc(NC)nc(SC)n2)cc1	-4.4	-34.2*	11.6	-4.2	-7.2
CC1(C)Oc2ccc3ccc(=O)oc3c2/C(=C/NCCN/C=C2\C(=O)C(C)(C)Oc3ccc4ccc(=O)oc4c32)C1=O	·	9.7	0.7	·	-3.2
CCOC(=O)c1ccc(NC(=S)NCc2ccccc2)cc1	-3.2	-56.0*	21.7	4.1	-16.9
Cc1cccc(-n2nnnc2S(C)(=O)=O)c1	·	-51.5*	3.8	-20.5	-1.4
CC(C)COP(=O)(c1ccc(N(C)C)cc1)C(O)c1cccnc1 (stereo not drawn)	17.8	-86.5*	2.5	5.5	-5.2
Cc1cc([N+](=O)[O-])ccc1-c1ccc(/C=N/NC(=O)c2ccc(Br)o2)o1	-53.8*	4.8	14.0	-2.3	-3.2
Cc1cccc(NC(=O)CSc2nc(-c3cccc(C)c3)nc3c2Cc2c(CO)cnc(C)c2O3)c1	·	-9.9	1.0	-4.4	-1.8
CNC(=S)N1N=C(c2ccc(Br)cc2)CC1c1ccc(OC)cc1 (stereo not drawn)	-12.6	13.2	3.4	1.4	4.7
Cc1[nH]nc2nc(SCC(=O)NCC3CCCO3)n(-c3ccc(Br)cc3)c(=N)c12 (stereo not drawn)	-50.4*	8.9	1.4	6.4	-6.9
Cc1ccc(NC(=O)C(=O)NCC(c2cccnc2)N2CCN(C)CC2)cc1C (stereo not drawn)	·	2.1	0.4	1.8	-0.2
COc1ccc(C2C=C(c3ccc(C)cc3)Nc3ncnn32)cc1 (stereo not drawn)	0.0	3.8	-0.8	-5.6	-1.4
COc1ccc(CN2CCN(Cc3csc(C(C)=O)c3)CC2CCO)c(C)c1C (stereo not drawn)	1.0	3.7	6.3	-9.7	-3.0
O=C(NCCCN1CCN(c2ccccc2F)CC1)C1CCN(S(=O)(=O)N2CCOCC2)CC1	?	-87.7*	8.8	25.8	-10.3
CCN(CC(=O)Nc1ccc2c(c1)OCCO2)C(=O)c1ccc(C(F)(F)F)cc1	5.9	-10.0	-0.3	5.1	-5.2
COc1ccc(/C=N/Nc2snc(SC)c2C#N)cc1OC	0.0	16.5	0.1	0.2	-7.7
SMILES	DRD3 antagonist	D1 antagonist	D1 ag	D3 ag	D1 potentiator
CCN1CCN(c2cc(SC(C)C)nc(-c3ccc(OC)cc3)n2)CC1	-64.9*	57.7	16.5	-23.2	0.9
NC(=O)c1ccsc1NC(=O)COC(=O)Cc1cccc2ccccc12	-12.3	-29.9	12.0	2.3	6.0
COCCNC(=O)C1(C)Cc2c(-c3ccc(NC(C)=O)cc3)ccnc2O1 (stereo not drawn)	-1.7	·	·	-10.5	·
COc1ccc(NC(=O)CSc2nnc(-c3nonc3NC(C)=O)n2-c2ccccc2)cc1	·	-45.9*	-2.4	7.8	1.2
COC(=O)C1(Cc2cc(-c3cccc(Br)c3)no2)CCN(C(=O)OC(C)(C)C)CC1	-21.6	-18.5	4.8	4.7	-9.8
O=C(/C=C/c1ccc2c(c1)OCO2)NCCSCc1c(Cl)cccc1Cl	?	-32.1*	42.2*	-7.6	-7.3
COc1ccc(S(=O)(=O)N(CC(=O)N2CCC(C)CC2)c2ccc(C)cc2)cc1	·	-5.2	-1.2	-1.9	-0.4
CCOc1ccc(S(=O)(=O)Nc2cc(C)ccn2)c2ccccc12	55.9	8.2	4.9	31.8*	-1.9
Fc1ccc(CNC(=S)NC2CCCCCC2)cc1	-16.6	-36.0*	15.1	-9.4	-6.2
COc1ccc2c(n1)Sc1nc3ccccc3nc1N2	-23.8	-24.2	261.6*	-5.0	1.9
S=C(NCc1ccccc1)NCc1cccc(Cl)c1	1.4	-16.9	1.3	-0.1	-2.9
CCS(=O)(=O)N1CCC(C(=O)NCCC(C)C)CC1	·	-3.9	-2.0	13.5	-0.1
CCCN1C(=O)c2cccc3c(N4CCCCC4)ccc(c23)C1=O	-7.8	7.9	63.3*	1.9	-3.1
Cc1c(C(=O)NCc2c(F)cc(F)cc2F)oc2ccc(S(=O)(=O)N3CCOCC3)cc12	16.4	-44.9*	2.9	2.3	-4.3
O=C1N/C(=C/c2ccc(N3CCOCC3)o2)C(=O)N1c1cccc(Cl)c1	-74.7*	·	1.2	-12.1	-10.4
O=C(CCc1ccccc1)NC(c1cccs1)c1cc(Cl)c2cccnc2c1O (stereo not drawn)	14.2	6.8	10.3	6.8	-3.4
COc1ccc(-n2c(SCC(=O)Nc3ccc(C)cc3)nc(O)c(Cc3ccccc3)c2=O)cc1	22.3	-51.5*	6.1	4.9	0.7
Cc1ccc(F)cc1NC(=O)Cn1c(=O)nc(-c2ccccc2F)c2cc(Cl)ccc21	·	19.7	-0.4	-0.8	-0.5
CN1CCN(c2ccc(S(=O)(=O)N3CCCCC3)cc2NC(=O)CSCc2ccccc2)CC1	7.0	4.7	1.2	1.7	-0.8
Cc1ccc(S(=O)(=O)N(CC(=O)NCCC2=CCCCC2)Cc2ccccc2F)cc1	-74.4*	0.0	10.4	6.1	2.8
NC(=O)CC(NC(=O)Cc1cccc2ccccc12)c1ccc(NCc2ccccc2)c([N+](=O)[O-])c1 (stereo not drawn)	-50.8*	-31.1*	2.8	-15.5	0.8
COc1cccc(N2CC(NC(=O)c3cc4ccccc4o3)CC2=O)c1 (stereo not drawn)	·	·	5.6	-13.5	-3.1
O=C(C1CCC(CNS(=O)(=O)c2cccs2)CC1)N1CCN(c2ccc(F)cc2)CC1 (stereo not drawn)	138.5	19.4	-4.5	45.4*	-5.3
Cc1ccc(S(=O)(=O)N2CCN(C(=O)C3CC3C)CC2)c(C)c1 (stereo not drawn)	-64.1*	-6.6	3.7	2.7	-5.0
CN(CC(=O)Nc1ccc(N2CCOCC2)cc1)C(=O)c1cccc(Cl)c1Cl	0.6	-36.0*	2.9	-2.6	-9.3
Cc1cccc(C(=O)N2CCC(Cc3ccccc3)CC2)c1[N+](=O)[O-]	-1.5	-36.4*	1.1	2.7	-6.0
Cn1ncc2c(NCc3cccc(Cl)c3)ncnc21	·	-38.4*	1.7	-6.9	-2.5
O=C(NCCN1CCN(c2ccccc2)CC1)c1ccc(NC(=O)C2CCCO2)cc1 (stereo not drawn)	-14.9	5.9	-0.7	69.6*	-1.1
CSCCC(c1nnnn1C(C)(C)C)N1CCN(C/C=C/c2ccccc2)CC1 (stereo not drawn)	-82.1*	·	·	-10.7	·
COc1ccccc1-c1nc(-c2ccc(Br)o2)no1	6.1	-34.8*!	4.2	-2.0	0.9
